According to PubChem BioAssay (NCATS):
Inconclusive results are not listed. The source made the active and inactive calls. The call rests on the fitted dose curve; in most records, active means well fitted curve in the direction sought with a large enough effect; inconclusive means small, poorly fitted or top-dose-only effect, or another doubt; inactive means no such curve, though single readings can be large; an effect the other way counts as inactive or inconclusive.

Legend:
[1] = system: NIH3T3; test: qHTS assay to identify novel small-molecules to repurpose for Merkel cell carcinoma treatment (AID 1296009); settings: MCC and control cell lines, CellTiter-Glo viability, 72 h; at 44.8 µM (top of the series) unless noted; further: nearly all actives have a fitted effect of over 60% in size
Procedure, shortened: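 Cells were incubated with compound for 72 hr at 37 degree celsius before CellTiter-Glo addition. Luminescence was normalized with no-cell wells as full cytotoxicity and DMSO as baseline.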

[2] = system: CASKI; test: Primary qHTS to identify gynecologic anti-cancer compounds using libraries of approved drugs and bioactive compounds (AID 1345084); settings: Gynecologic cancer cell panel viability, ATPlite luminescence, 48 h; series mostly up to 57.5 µM; further: on the % scale 0 is the no-effect control and ±100 the full control effect; nearly all actives have a fitted effect of over 55% in size
Procedure, shortened: (§1)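 48 h compound exposure at 37 C, 5% CO2; five-point qHTS. ATPlite luminescence readout of cell ATP.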

[3] = system: Es-2; test: as above; settings: Gynecologic cancer cell panel viability, ATPlite luminescence, 48 h; series mostly up to 57.5 µM
Procedure, shortened: as §1

[4] = system: Hek293T; test: as above; settings: Gynecologic cancer cell panel viability, ATPlite luminescence, 48 h, control line for the selectivity index; series mostly up to 57.5 µM
Procedure, shortened: as §1

[5] = system: JEG-3; test: as above; settings: Gynecologic cancer cell panel viability, ATPlite luminescence, 48 h; series mostly up to 57.5 µM
Procedure, shortened: as §1

[6] = system: OV90; test: as above; settings: Gynecologic cancer cell panel viability, ATPlite luminescence, 48 h; series mostly up to 57.5 µM
Procedure, shortened: as §1

[7] = system: PA-1; test: as above; settings: Gynecologic cancer cell panel viability, ATPlite luminescence, 48 h; series mostly up to 57.5 µM
Procedure, shortened: as §1

[8] = system: Tov-21-G; test: as above; settings: Gynecologic cancer cell panel viability, ATPlite luminescence, 48 h; series mostly up to 57.5 µM
Procedure, shortened: as §1

[9] = system: C33A; test: as above; settings: Gynecologic cancer cell panel viability, ATPlite luminescence, 48 h; series mostly up to 57.5 µM
Procedure, shortened: as §1

[10] = system: CAOV3; test: as above; settings: Gynecologic cancer cell panel viability, ATPlite luminescence, 48 h; series mostly up to 57.5 µM
Procedure, shortened: as §1

[11] = system: HeLa; test: as above; settings: Gynecologic cancer cell panel viability, ATPlite luminescence, 48 h; series mostly up to 57.5 µM
Procedure, shortened: as §1

[12] = system: SKOV3; test: as above; settings: Gynecologic cancer cell panel viability, ATPlite luminescence, 48 h; series mostly up to 57.5 µM
Procedure, shortened: as §1

[13] = system: Tov112D; test: as above; settings: Gynecologic cancer cell panel viability, ATPlite luminescence, 48 h; series mostly up to 57.5 µM
Procedure, shortened: as §1

O=S(=O)(Nc1ccccn1)c1ccc(N=Cc2c(O)[nH]c3ccc4ncsc4c23)cc1
inactive: outcome [1] inactive [at 9.27 µM] | activity change, negative = cytotoxicity [2] 20.8% [at 11.6 µM] | activity change, negative = cytotoxicity [3] -0.0602% [at 11.6 µM] | activity change, negative = cytotoxicity [4] 20.8% [at 11.6 µM] | activity change, negative = cytotoxicity [5] 3.65% [at 11.6 µM] | activity change, negative = cytotoxicity [6] -9.17% [at 11.6 µM] | activity change, negative = cytotoxicity [7] -2.66% [at 11.6 µM] | activity change, negative = cytotoxicity [8] 18.8% [at 11.6 µM]

CC(C)/C=C1\NC(=O)C(C(C)C)n2c1nc1c(c2=O)C=CC=CO1 (stereo not given)
inactive: outcome [1] | Potency [9] | Potency [10] | Potency [2] | Potency [3] | Potency [11] | Potency [4] | Potency [5] | Potency [6] | Potency [7] | Potency [12] | Potency [8] | Potency [13]

C=C1CCC2C(C)(COC(C)=O)CCCC2(C)C1CCC(C)CC(=O)O (stereo not given)
inactive: outcome [1] | Potency [9] | Potency [2] | Potency [3] | Potency [11] | Potency [4] | Potency [5] | Potency [6] | Potency [7] | Potency [12] | Potency [8] | Potency [13]

COC1=CC(=O)CC(C)C12Oc1cc(OC)cc(O)c1C2=O (stereo not given)
inactive: outcome [1] | Potency [9] | Potency [10] | Potency [2] | Potency [3] | Potency [11] | Potency [4] | Potency [5] | Potency [6] | Potency [7] | Potency [8] | Potency [13]

CC1(C)CCCC2(C)C(C(=O)O)=CCC12 (stereo not given)
inactive: Potency [9] | Potency [10] | Potency [2] | Potency [3] | Potency [11] | Potency [4] | Potency [5] | Potency [6] | Potency [7] | Potency [12] | Potency [8]

CC(C)=CCC[C@](C)(O)[C@H]1CC[C@]2(C)[C@@H]1[C@H](O)CC1[C@@]3(C)CC[C@H](O)C(C)(C)[C@@H]3[C@@H](O[C@@H]3O[C@H](CO)[C@@H](O)[C@H](O)[C@H]3O[C@@H]3O[C@H](CO)[C@@H](O)[C@H](O)[C@H]3O)C[C@]12C (stereo not given in full)
inactive: outcome [1] inactive [at 17.4 µM] | Potency [9] | Potency [2] | Potency [3] | Potency [11] | Potency [4] | Potency [5] | Potency [6] | Potency [7] | Potency [12] | Potency [8] | Potency [13]

CC1=CC(=O)[C@]2(O[C@@H]3O[C@@H](C)[C@H](O)[C@@H](O)[C@H]3OC(=O)/C=C/c3ccccc3)C=CO[C@@H](O[C@@H]3O[C@H](CO)[C@@H](O)[C@H](O)[C@H]3O)[C@H]12
inactive: outcome [1] inactive [at 17.4 µM] | Potency [9] | Potency [10] | Potency [2] | Potency [3] | Potency [11] | Potency [4] | Potency [5] | Potency [6] | Potency [7] | Potency [8] | Potency [13]

O=C1CC2(CCCC2)[C@H](O)C(=O)N1CCCCN1CCN(c2ncccn2)CC1
inactive: Potency [9] | Potency [10] | Potency [2] | Potency [3] | Potency [11] | Potency [4] | Potency [5] | Potency [6] | Potency [7] | Potency [12] | Potency [8] | Potency [13]

CCN(Cc1cccnc1)C(=O)CN(c1ccc(OC)nc1)S(=O)(=O)c1ccccc1C
inactive: outcome [1] | Potency [9] | Potency [10] | Potency [2] | Potency [3] | Potency [11] | Potency [4] | Potency [5] | Potency [6] | Potency [7] | Potency [8] | Potency [13]

CCC(C)/C=C(C)/C=C/c1cc2c(cn1)C(=O)C(C)(OC(C)=O)C(O)=C2Cl (stereo not given)
inactive: outcome [1] | Potency [9] | Potency [2] | Potency [3] | Potency [11] | Potency [4] | Potency [5] | Potency [7] | Potency [12] | Potency [8] | Potency [13]

CC(=O)OC1C(O)CC2(C)C(CCC(C)C23Cc2c(O)cc(CO)c(C=O)c2O3)C1(C)C (stereo not given)
inactive: outcome [1] inactive [at 17.4 µM] | Potency [9] | Potency [2] | Potency [3] | Potency [11] | Potency [4] | Potency [5] | Potency [6] | Potency [12] | Potency [8] | Potency [13]

COc1ccc(CN2C(=O)C(=O)c3cc(S(=O)(=O)N4CCC[C@H]4COc4cccnc4)ccc32)cc1
inactive: outcome [1] | Potency [9] | Potency [10] | Potency [2] | Potency [3] | Potency [11] | Potency [4] | Potency [5] | Potency [6] | Potency [7] | Potency [8] | Potency [13]

CC12CCC(OC3OC(CO)C(O)C(OC4OC(CO)C(O)C(O)C4O)C3O)CC1=CCC1C2CCC2(C)/C(=C3/COC(=O)C3)CCC12O (stereo not given)
inactive: Potency [9] | Potency [10] | Potency [2] | Potency [3] | Potency [11] | Potency [4] | Potency [5] | Potency [6] | Potency [7] | Potency [12] | Potency [8]

CC12CCC(OC3OC(CO)C(O)C(OC4OC(CO)C(O)C(O)C4O)C3O)CC1CCC1C2CCC2(C)/C(=C3/COC(=O)C3)CCC12O (stereo not given)
inactive: Potency [9] | Potency [10] | Potency [2] | Potency [3] | Potency [11] | Potency [4] | Potency [5] | Potency [6] | Potency [7] | Potency [12] | Potency [8]
